Compound activity deposited in PubChem BioAssay by National Center for Advancing Translational Sciences (NCATS).
The sample as a whole holds a higher share of hits than the screen did.
Pf Dd2 growth: inhibitors of Plasmodium falciparum Dd2 growth | P. falciparum Dd2 growth, SYBR Green, 72 h | Potency, µM (doses to about 28.9 µM), actives largely listed as inhibitors | 120,000 compounds, 4.3% hits | AID 1347417; active means well fitted inhibition curve with a large enough effect; further: nearly all actives have a fitted effect of over 65% in size
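Readout: SYBR Green fluorescence, 485 nm excitation, 535 nm emission, after ~16 h lysis at 37C. Before that, Dd2-infected red cells (2.5% hematocrit) grew 72 h with compound, 29 uM top final concentration.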
Each line names hits and unclear results; the compound was inactive in the other large screens.

CCc1ccc(C2c3c(oc4cc(C)c(C)cc4c3=O)C(=O)N2c2nc(C)c(C(=O)OC)s2)cc1 (configuration not stated)	none
O=C(NC[C@H]1OC[C@@H](NC2CCCCC2)[C@@H]1O)c1ccccc1	none
CCN1C(=O)c2ccccc2Sc2ccc(NC(C)=O)cc21	none
Cc1c(C(=O)N2CCC(C(=O)Nc3ccc(F)c(Cl)c3)CC2)sc2nc[nH]c(=O)c12	none
Cc1ccc(CC(=O)N2C[C@@H](CN3CCCCCC3)[C@@H](CO)C2)cc1	none
O=C(Nc1ccc2c(N3CCCC3)ncnc2c1)c1cc(F)ccc1Cl	Pf Dd2 growth 5µM
COc1cccc(C(=O)c2cn(CC(=O)NCCc3ccccc3)c3nc(C)ccc3c2=O)c1	none
COc1ccccc1Cc1nc2ccccc2nc1SCC(=O)NCc1ccccc1Cl	Pf Dd2 growth 0.891µM
Cc1cccc(NC(=O)Cn2c(SCC(=O)NCc3ccccc3)nc3ccccc32)c1C	none
Cc1cc(C2CCCN2C(=O)c2cc(C3CC3)on2)on1 (configuration not stated)	none
CC1(C)CN(C(=O)C2(c3ccccc3F)CC2)C[C@]1(C)O	none
Cc1ccc(C)c(C(=O)NCCn2ccn3nc(-c4cc(C)ccc4C)cc3c2=O)c1	none
O=C(COc1ccccc1)N1CCN2C(=O)N(Cc3ccccc3)C(=O)[C@H]2C1	none
FC(F)(F)CN1C2CCC1CN(c1ncc(C(F)(F)F)cn1)C2	none
CCn1nccc1C(=O)NCCC1CCN(C(=O)Nc2ccc(F)cc2F)CC1	none
COc1ccc([C@H]2C[C@@H](O)[C@@H](O)[C@@H]2NC(=O)c2ccc(C(F)(F)F)cc2)cc1	none
O=C(NCc1cccc(Cl)c1)c1cc2c(s1)CCN(C(=O)c1ccccc1)C2	Pf Dd2 growth 10µM
CN1CCOC[C@H]2CCN(C(=O)c3ccoc3)C[C@H]21	none
Cc1cc(C)c(CNC(=O)c2cc(-c3cccnc3)cc3c2OCCN3C)c(=O)[nH]1	none
O=C1CCN(C(=O)Nc2ccccc2)CCOCCN1	none
Cc1cc(N2CCN(c3cccc(C(F)(F)F)c3)CC2)n2nc(-c3ccccc3C)nc2n1	Pf Dd2 growth 11.2µM
Cc1nnc(N2CCCC(C(=O)NCc3ccccc3)C2)c2nn(-c3ccccc3)c(C)c12 (configuration not stated)	none
COc1ccc(NC(=O)N2Cc3[nH]cnc3C[C@H]2c2nc(-c3ccc(OC)cc3)no2)cc1	none
Cc1ccccc1OCC(=O)Nc1ccc2nc(SCC(=O)N(C)c3ccccc3)sc2c1	none
O=C(c1cccc(Cl)c1)N1CCC[C@H]1c1nc(-c2ccccc2)no1	none
COc1cc(NC(=O)c2cc3nc(-c4ccccc4)cc(-c4ccccc4)n3n2)c(OC)cc1Cl	none
CCn1cc(CN2CCCC(c3nc(-c4cnccn4)no3)CCNC(=O)CC2)cn1 (configuration not stated)	none
COCc1ncc(C)n1CC1CCN(C(=O)c2cccc(C)c2)CC1	none
Cc1cc(NC(=O)CN2C(=O)NC(c3ccccc3Cl)C3=C2COC3=O)ccc1Br (configuration not stated)	none
COc1ccc2cc1Nc1ccc(cc1)C[C@H](NCC1CC1)C(=O)N(C)[C@@H](C(=O)NCc1ccccc1)C2	none
O=C(Nc1c(C(=O)c2ccc(Cl)cc2)oc2ccccc12)c1cc(=O)c2ccccc2o1	none
CC(=O)N1CCCC(CNc2nccc(-c3c(C)nn(C)c3C)n2)C1 (configuration not stated)	none
Cc1nc(CC(=O)NCc2cccnc2N2CCOCC2)cs1	none
COc1cc(C)ccc1OCC(=O)c1ccc2c(c1)N(CCCC(=O)N1CCOCC1)C(=O)CO2	none
Cc1cnc(C(=O)N2CCOCCNC(=O)[C@@H]3CCC[C@@H]32)cn1	none
CSc1nn(CC(=O)Nc2ccccc2F)c(N)c1S(=O)(=O)c1ccccc1	none
COc1ccccc1NC(=O)Cn1ccn2nc3c(c2c1=O)CCCCC3	none
CCCc1cc(C(=O)N2CCC(=O)N(CC3CC3)C(C(C)C)C2)cs1 (configuration not stated)	none
CC(=O)c1cccc(NC(=O)c2cnc(-c3ccc(C)cc3)nc2-c2ccncc2)c1	none
Cc1ccc2ccccc2c1CN1CCC2(CCCO2)CCC1=O (configuration not stated)	none
COc1ccc(-c2ccccc2)cc1N1C(=O)[C@@H]2C[C@H]1CN2C(=O)[C@H]1CCCO1	none
N#Cc1ccc(CN2CCCC3(CC(c4ccccn4)=NO3)C2)cc1 (configuration not stated)	none
O=C(NC1CCCN(c2cc(N3CCCC3)ncn2)C1)c1ccccc1 (configuration not stated)	none
CC(=O)Nc1cccc(-c2cc3c(ccn3C)c(C(=O)NCCc3cnc[nH]3)n2)c1	Pf Dd2 growth 5µM
CC1=NOC2(CCN(Cc3ccc(F)cc3)CC2)C1	none
O=C(NCC1(COc2cnccn2)C[C@@H](O)[C@@H](O)C1)Nc1cccnc1 (some centres not stated)	none
CSc1nccc(-c2cc(NCc3cccnc3)nc3[nH]ccc23)n1	Pf Dd2 growth 10µM
Cc1cnc(CC2CCN(C(=O)Nc3ccccc3)C2)n1CC1CC1 (configuration not stated)	none
CC(=O)N1CCC(N2C[C@@H]3C[C@H](C2)c2ccc(-c4ccccc4CN(C)C)c(=O)n2C3)CC1	none
O=C(NC1C[C@H]2CC[C@@H](C1)N2C(=O)C1CCOCC1)c1ccncc1 (some centres not stated)	none
CCCCCCNC(=O)Cc1csc2nc(C)c(-c3cc(C)n(-c4ccc(F)cc4)n3)c(=O)n12	none
N#CCCN1CCN(C(=O)CCc2cc3ccccc3[nH]c2=O)CC1	none
CCS(=O)(=O)Nc1ccc(C2(C(=O)Nc3cccc(F)c3C)CCCCC2)cc1	Pf Dd2 growth 11µM
CC(=O)N1CCC2(CC1)CN(C(=O)N(C)C)Cc1ccccc1O2	none
COC(=O)C1=C(CS(=O)(=O)c2ccc(C)cc2C)NC(=O)NC1c1ccc(C)cc1 (configuration not stated)	none
CCOc1ccccc1NC(=O)c1c(NC(=O)C(C)Oc2ccc(Cl)cc2)sc2c1CCCCC2 (configuration not stated)	Pf Dd2 growth 10µM
Cc1ncsc1CN1CCCCC1c1nc(CCOCC2CC2)no1 (configuration not stated)	none
O=C(Nc1cccc(F)c1)N1CCOc2ccc(CN3CCc4ccccc4C3)cc2C1	Pf Dd2 growth 2µM
COc1ccc(CC(=O)NCc2cn[nH]c2-c2ccc(C)cc2)cc1	none
CCC(Sc1nncn2c1cc1occc12)C(=O)Nc1ccc(C)c(Cl)c1 (configuration not stated)	Pf Dd2 growth 14.1µM
Cc1ccccc1-c1nc(CS(=O)CC(=O)NCCc2ccc(Cl)cc2)c(C)o1 (configuration not stated)	none
Cc1cc(N2CCN(C)CC2)nc2ccc(NC(=O)Nc3ccccc3Cl)cc12	Pf Dd2 growth 3.2µM
O=c1cc(CN2CCCC(CCc3ccccc3C(F)(F)F)C2)[nH]c(=O)[nH]1 (configuration not stated)	none
O=C(Nc1ccc(Cl)cc1Cl)c1ccn2cncc2c1	none
O=C1NCCCCCCN(S(=O)(=O)c2ccccc2)[C@H]2CCC[C@@H]12	none
Cc1noc2ncnc(N3CCC4(CC3)CC(c3ccccc3)CN(C)C4)c12 (configuration not stated)	Pf Dd2 growth 11µM
COc1ccc(CN2CCN(C3CCN(c4ccccc4)CC3)CC2CCO)cc1C (configuration not stated)	Pf Dd2 growth 11µM
CCN1CCN(C(=O)C2CCN(c3cnn(CCOC)c(=O)c3)C2)CC1 (configuration not stated)	none
CCC1(N2CCN(S(=O)(=O)c3cccs3)CC2)CCN(S(C)(=O)=O)C1 (configuration not stated)	none
